# TDP1 cell noCPT: qHTS for Inhibitors of human tyrosyl-DNA phosphodiesterase 1 (TDP1): qHTS in cells in absence of CPT. DT40 Tdp1-/- hTDP1 cells, no CPT, ATP luminescence, 48 h. Potency, µM (highest dose often 46.2 µM), hits mostly inhibitors. 15% of 420,000 active. AID 686978, 2013; further: nearly all actives have a fitted effect of over 55% in size
#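 Seeded 400 DT40-hTDP1 cells/well (vehicle DMSO, no 20 nM CPT); pinned compounds; ≥48 hr at 37 °C; CellTiter-Glo luminescence as viability measure.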
# TGFb SMAD3 inh: blocks TGF-b signaling; HepG2 CAGA-GFP TGF-b/SMAD3 reporter, GFP fluorescence, 18 h; TGF-beta stimulated, 500 pg/mL final; Potency, µM (titrated, usually from 46.1 µM), most hits filed as inhibitors; 1.2% of 410,000 active; AID 588855; further: nearly all actives have a fitted effect of over 65% in size
#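 Using HEPG2 CAGA-GFP reporter cells at 1000 cells/well, we pinned test compounds, stimulated with recombinant TGF-beta (500 pg/mL final) and measured total well GFP after 18 h.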
# IL1B secr inh: inflammasome signaling inhibition, IL-1 beta readout | THP-1 LPS/ATP IL-1B secretion, AlphaLISA, 16 h; stronger effect = lower value | AID 743279 | activity change, % at 57.5 µM | 4.7% of 360,000 active; in the data active means activity change below about -50%; inconclusive means mostly about -30% to -49%
#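 THP-1 cells pretreated 1 hr with compounds (up to 57.5 uM final), then stimulated with LPS (250 ng/mL final) plus ATP (1.25 mM final); secreted IL-1B measured by AlphaLISA after 16 hr, decreased signal indicating inhibition.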
# HepG2 viability: kills HepG2 cells in TGF-b inhibitor counter-screen. HepG2 CAGA-GFP viability, ATP luminescence, 18 h. Potency, µM (highest dose often 46.1 µM), usual class: cytotoxic. 0.76% of 410,000 active. AID 588856
#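 CellTiter-Glo luminescence gave cytotoxicity after 18 hours at 37 degrees C. The cells were HepG2 CAGA-GFP in 1% FBS DMEM, stimulated with 500 pg/mL TGF-beta after compound addition. %Activity was normalised to no-cell wells (complete cell-killing) and DMSO (no toxicity), and curves were fitted and classified.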
# TDP1 inh: inhibitors of human tyrosyl-DNA phosphodiesterase TDP1; Q9NUW8; recombinant TDP1, AlphaScreen DNA substrate cleavage; Potency, µM (titrated, usually from 130 µM), usual class: inhibitors; 0.28% of 350,000 active; further: nearly all actives have a fitted effect of over 40% in size
# Target sequence (Q9NUW8 whole entry, looked up): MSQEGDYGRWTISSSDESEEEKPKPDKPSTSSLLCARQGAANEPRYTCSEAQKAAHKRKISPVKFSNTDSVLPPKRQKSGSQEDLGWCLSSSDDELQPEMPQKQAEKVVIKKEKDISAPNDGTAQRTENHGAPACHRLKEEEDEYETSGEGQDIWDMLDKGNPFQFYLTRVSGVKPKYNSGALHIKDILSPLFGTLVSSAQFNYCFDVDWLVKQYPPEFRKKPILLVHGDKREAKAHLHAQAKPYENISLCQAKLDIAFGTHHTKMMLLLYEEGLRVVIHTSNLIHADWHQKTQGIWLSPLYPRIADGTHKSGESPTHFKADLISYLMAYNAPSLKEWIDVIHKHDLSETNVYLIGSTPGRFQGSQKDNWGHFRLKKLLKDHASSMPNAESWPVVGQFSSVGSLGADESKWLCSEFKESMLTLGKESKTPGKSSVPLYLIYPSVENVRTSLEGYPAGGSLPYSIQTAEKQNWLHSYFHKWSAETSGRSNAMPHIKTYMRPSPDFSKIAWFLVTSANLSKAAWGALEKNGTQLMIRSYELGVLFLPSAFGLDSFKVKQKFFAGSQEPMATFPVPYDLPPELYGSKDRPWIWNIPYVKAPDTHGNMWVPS
#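 Signal: AlphaScreen proximity between streptavidin donor and anti-FITC acceptor beads on intact substrate. Reaction: Tdp1 1 nM, substrate 15 nM final, 5 min RT after 15 min compound preincubation.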
# DT40 TDP1 CPT: growth inhibition of DT40 Tdp1-/-;hTDP1 cells with camptothecin (screen for TDP1 inhibitors) | chicken DT40 Tdp1-/-;hTDP1 cells + 20 nM CPT, ATP luminescence, 48 h | Potency, µM (doses to about 46.2 µM), most hits filed as inhibitors | 12% of 420,000 active | AID 686979; further: nearly all actives have a fitted effect of over 55% in size
#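 Cell growth measured by CellTiter-Glo luminescence after a minimum 48 h, 37 C compound exposure with 20 nM CPT in Tdp1-knockout DT40 cells stably expressing hTDP1, seeded 400/well; qHTS titration format.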
# Hits are given with their value; - = inactive; ? = inconclusive; . = no result given; [ ] = remark or other dose. Hits are enriched below; roughly 19% of the tested compounds scored in any of these assays. Unless noted, the call rests on the fitted dose curve; in most records, active means well fitted curve in the direction sought with a large enough effect; inconclusive means small, poorly fitted or top-dose-only effect, or another doubt; inactive means no such curve, though single readings can be large; an effect the other way counts as inactive or inconclusive.
SMILES,TDP1 cell noCPT,TGFb SMAD3 inh,IL1B secr inh,HepG2 viability,TDP1 inh,DT40 TDP1 CPT
Cc1ccccc1NC(=O)Cn1c(O)c(N=NC(=O)c2ccccc2O)c2ccccc21,5.8µM,-,-,-,-,?
CC1CCN(CCCNC(=O)CCCNC(=O)Cn2cnc3sc4c(c3c2=O)CCCC4)CC1,-,-,-101,-,-,-
CCCCc1ccc(-c2csc(/C(C#N)=C\c3ccc(C)o3)n2)cc1,-,-,-50,-,-,-
CCOC(=O)N1CCc2c(sc3c2c(=O)n(CCc2ccccc2)c(=O)n3Cc2c(F)cccc2Cl)C1,26µM,-,.,-,-,?
O=C1NC[C@H](Cc2ccccc2)N(CC2CCN(CC3CCCC3)CC2)C1=O,-,-,-,-,.,-
COc1ccc(-c2cnnn2-c2ccc(NC(=O)c3ccc(S(=O)(=O)N4CCCCC4)cc3)cc2)cc1OC,12µM,?,-,-,-,21µM
NC(=S)N=Nc1c(O)n(Cc2ccccc2)c2ccccc12,6.5µM,-,-,-,-,5.8µM
Cc1sc2ncnc(N3CCC(C(=O)Nc4ccc(Cl)cc4Cl)CC3)c2c1C,18.4µM,?,-,-,-,?
C[C@H]1Cc2c(COc3ccccc3)nc3c(c2CO1)CN(S(=O)(=O)c1ccc2c(c1)OCCN2C)CC3,.,.,.,.,-[12.3 µM],.
C(=C\c1cnc2ccccc2n1)/c1ccc2c(c1)OCO2,?,-,.,-,.,?
C(=N\n1cnnc1)/c1cn(Cc2ccccc2)c2ccccc12,-,12.6µM,-,-,-,-
O=C(CSc1ccc(Cl)cc1)N1CCC(c2nc3ccccc3s2)CC1,?,?,-,-,-,26µM
O=C(CCCc1ccccc1)NC1CC(=O)N(c2ccc(Cl)cc2)C1 (stereo not drawn),?,?,.,-,-,?
CCC1CN(CC(=O)NCc2ccc3c(c2)OCO3)Cc2ccc(Cl)cc2O1 (stereo not drawn),-,.,.,.,.,-[9.04 µM]
COc1ccccc1CNC(=O)C1(C)CCN1C(=O)C1(c2ccccc2)CC1 (stereo not drawn),26µM,-,-,-,.,16µM
CCCCCCOc1ccc(N2C(=O)CC(N3CCN(CCN=CC4=C(O)CC(C)(C)CC4=O)CC3)C2=O)cc1 (stereo not drawn),?,-,-,-,-,-
CCOc1ccccc1CNC(=O)C1CCN(c2nn3cc(-c4ccc(F)cc4)nc3s2)CC1,-,-,.,-,-,-
COc1cccc(C(=O)N2C(C(C)C)COc3cc(Br)ccc3S2(=O)=O)c1 (stereo not drawn),23.1µM,?,-,-,.,25.9µM
CC(C)(C)NC(=O)Nc1ccc(Cn2cc(C(F)(F)F)ccc2=O)cc1,?,-,-,-,-,20.6µM
Cc1ccc(C)c(S(=O)(=O)N2CCCCC2CCNC(=O)C(=O)NCCc2ccco2)c1 (stereo not drawn),?,-,-,-,-,?
O=C(Nc1cccc(Cl)c1)c1c(NC(=O)C(F)(F)F)sc2c1CCCC2,3.3µM,?,.,11µM,-[12.3 µM],6.5µM
CC1(C(=O)NCC2CC2)Cc2c(-c3cccc(C(F)(F)F)c3)ccnc2O1 (stereo not drawn),5.8µM,?,-,-,.,5.8µM
CS(=O)(=O)N1N=C(c2cccs2)CC1c1ccccc1O (stereo not drawn),-,-,-,-,-,-
Cc1nnc(SCC(=O)N2CCN(S(=O)(=O)c3ccccc3)CC2)s1,-,?,-,-,-,-
COc1ccc(OCCCC(=O)OC(C)C(=O)Nc2ccc(S(N)(=O)=O)cc2)cc1 (stereo not drawn),-,-,-,-,.,-
CNC(=O)c1c(NC(=O)c2nc(SCc3ccc(C)cc3)ncc2Cl)sc2c1CCCC2,-,-,.,-,-,-
CCOc1ccccc1NC(=O)CSc1ccc(-c2ccco2)nn1,?,?,-,-,-,?
C=Cc1ccc(CN2C(=O)c3ccccc3Sc3ccc(C(=O)OCc4ccco4)cc32)cc1,.,-,.,-,-,.
CN1CCS/C1=C/C=C1\SC(=S)N(CC(=O)O)C1=O,-,-,-,-,-,-
